From the supplement of paper PMC4894684 come the findings set out here.

SMILES strings stand for the structures. Where a name gives a salt, the structure may show the parent alone. ± gives the standard deviation of the averaged measurements. Bounds are passed on as bounds.

The assay concerns Toxoplasma gondii RH (in HFF). The assay can be described thus: parasite growth relative to the screen mean (all compounds = 100%); higher = less inhibition of parasite growth. The conditions noted are these: 5 µM; 72 h; oxygen 21 %. A digest of the protocol: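 Confluent human foreskin fibroblasts in 96-well plates received library compounds by pin transfer at 5 µM final, taken from 10 mM DMSO stocks. Within 2 h the cells were infected with RH β-Gal–GFP Toxoplasma at MOI 1:5 and cultured 72 h at 21% O2. A CPRG β-Gal assay read against in-plate standard curves gave parasite number, and growth is stated relative to the screen mean, where all compounds = 100%, averaged across two screens.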
Compound `CCN(CC)CCOC(=O)c1cc(Cl)c(N)cc1OC` [SDZ 205-557 hydrochloride] gave a parasite growth of 105 ± 6.7%.
In turn, `O=C(O)C1=CCNCC1` [Isoguvacine hydrochloride] displayed a parasite growth of 130 ± 9.5%.
`CCc1c2c(nc3ccc(O)cc13)-c1cc3c(c(=O)n1C2)COC(=O)[C@]3(O)CC` returned a parasite growth of 110.2 ± 0.25%.
Compound `O=c1oc(-c2ccc(C(F)(F)F)cc2)nn1Cc1cc(Cl)ccc1O` had a parasite growth of 146 ± 11%.
`C=CCn1c(=O)n([C@@H]2O[C@H](CO)[C@@H](O)[C@H]2O)c2nc(N)[nH]c(=O)c21` came in with a parasite growth of 116 ± 8.2%.
As to `O=C(O)CCC/C=C\C[C@@H]1CO[C@H](C(F)(F)F)O[C@@H]1c1ccccc1O`, the parasite growth was 102 ± 25%.
On to `O=S(=O)(c1cccc2c(Cl)cccc12)N1CCCNCC1` [ML 9 hydrochloride], for which the parasite growth was 122 ± 19%.
`CCCCC#Cc1nc(NC)c2ncn([C@@H]3O[C@H](CO)[C@@H](O)[C@H]3O)c2n1` returned a parasite growth of 143 ± 8.2%.
Regarding `OC(c1ccccc1)C1CCN(CCc2ccccc2)CC1` (stereo unspecified), the parasite growth was determined as 70.7 ± 12%.
The value for `COc1ccccc1N1CCN(CCCNc2cc(=O)n(C)c(=O)n2C)CC1` [Urapidil hydrochloride] was 105 ± 3.7%; that for `COc1cccc(CCc2ccccc2OCC[C@@H]2C[C@@H](O)CN2C)c1` was 53.4 ± 25%; that for `CCCCN1CCCC1CNC(=O)c1cc(C#N)c2ccccc2c1OC` (stereo unspecified) [Nafadotride] was 127 ± 15%.
In the case of `CCN(CC)c1ccc(/C=N/NC(=O)c2ccc(O)cc2)cc1`, the parasite growth stood at 115 ± 28%.
`O=C1NN(C(=O)Nc2ccc(Br)cc2)[C@@H](c2ccccc2)[C@@H]1c1ccccc1` came in with a parasite growth of 124.5 ± 1.1%.
Consider `CC(C)N(CCC(=O)c1ccc2ccccc2c1)Cc1ccccc1`, for which the parasite growth is 77.6 ± 4.8%.
The same measure for `COC(=O)[C@@H]1CC2=CC(=O)CC[C@]2(C)[C@@]23O[C@@H]2C[C@@]2(C)[C@@H](CC[C@@]24CCC(=O)O4)[C@H]13` [Eplerenone]: 132 ± 22%.
Consider `COC(=O)/C=C/c1cc(O)ccc1O` [Methyl 2,5-dihydroxycinnamate], for which the parasite growth is 126 ± 30%.
Consider `CCCn1c(=O)[nH]c2nc(-c3ccc(S(=O)(=O)O)cc3)[nH]c2c1=O`, for which the parasite growth is 112 ± 5.7%.
The compound `O=C(OCCN1CCCCC1)c1c[nH]c2ccccc12` had a parasite growth of 113 ± 7.7%.
The compound `Brc1c(NC2=NCCN2)ccc2nccnc12` [UK 14,304 tartrate] had a parasite growth of 101 ± 27%.
`N=C(N)SCCc1ccc(OCc2ccc([N+](=O)[O-])cc2)cc1` [KB-R7943 mesylate] yielded a parasite growth below 0%.
Compound `O=c1c(O)c(-c2ccc(O)cc2)oc2cc(O)cc(O)c12` [Kaempferol] displayed a parasite growth of 155 ± 7.1%.
`CCN(CC)CCCCNc1ncc2cc(-c3c(Cl)cccc3Cl)c(NC(=O)NC(C)(C)C)nc2n1`: the parasite growth is below 0%.
`Cc1cc(C(=O)O)sc1C(N)C(=O)O` (stereo unspecified): the parasite growth turned out to be 126 ± 5.2%.
`CCC(=O)OCN1C(=O)C=CC1=O`: the parasite growth is 124 ± 12%.
Turning to `COC(=O)C(Cc1ccc(OCCn2c(=O)sc3cc(C(=O)c4ccccc4)ccc32)cc1)C(=O)OC`, the parasite growth stood at 120 ± 5.3%.
